The campaign covered roughly 360,000 compounds. About 3,600 (1%) were called active. The sample holds actives, similar compounds and a random draw of the others, so the mix is not that of the screen.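 The calls were made as follows: active = compounds whose plate-normalised and pattern-corrected inhibition of the luciferase reporter signal at the single screening dose is 50% or more; inactive = the rest.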

A short description of the assay: inhibitors of TROY-driven NF-kB signaling, primary screen, Q293 LMP1-TROYcd cells, NF-kB luciferase, uHTS (AID 1347056). Particulars: Q293 LMP1-TROYcd NF-kB luciferase reporter, 4 h; at 10 µM; stronger effect = higher value. For orientation: A reporter such as luciferase makes a cellular process visible.
By inhibition is commonly meant the drop in the measured response relative to a control, in per cent. `COc1ccc(OC)c(C(=O)NC2CCCc3c2cnn3-c2cc(C)cc(C)c2)c1` (stereo not given): the inhibition is -13.7% (inactive).

Regarding `Cc1ccc(NC(=S)N(CCCN2CCCC2)Cc2cccn2Cc2ccc(Cl)cc2)cc1`, the inhibition was -45.1% (inactive). Turning to `Nc1ccc(-n2nncc2-c2ccco2)cc1`, the inhibition is -12.6% (inactive).

Consider `COCCn1c(C)cc(C2=NNC(=Nc3ccc(F)cc3)SC2)c1C`, for which the inhibition was 56.7% (active).

As to `O=C(Nc1ccc(-n2ccnc2P(=O)(O)c2ccccc2)cc1)c1ccccc1Br`, the inhibition is -20.5% (inactive). Turning to `O=C(Nc1ccc(Cl)c(C(F)(F)F)c1)C1Cc2c(-c3ccccc3Oc3ccccc3)ccnc2O1` (stereo not given), the inhibition is 16.3% (inactive). In the case of `COc1ccc(NC(=O)CCCN2C(=O)C(c3ccccc3)Oc3cccnc32)cc1` (stereo not given), the inhibition was -2.33% (inactive). With `COc1ccc(-n2nnnc2-c2nc3ccccc3s2)cc1` the figure was 73% (active); with `Cc1ccccc1CN(c1ccc(C(=O)NCC2CCCO2)cc1)S(C)(=O)=O` (stereo not given), -8.79% (inactive); with `COc1cccc2cc(C(=O)N(C)C)c(=O)oc12`, 11% (inactive).

For `CC(C)(Oc1ccc(C2CC2(Cl)Cl)cc1)C(=O)O` (stereo not given), the inhibition was -11.2% (inactive). Regarding `CCC(C)NC(=O)CN(C1CCCCC1)S(C)(=O)=O` (stereo not given), the inhibition is -2.32% (inactive). In the case of `OC[C@@H]1CN(Cc2cccs2)C[C@H](n2cnc3c(NC4CCCC4)ncnc32)O1`, the inhibition is -12% (inactive). In the case of `COC(=O)c1ccc(C)c(NC(=O)C2CC(=O)N(C3CCCC(C)C3C)C2)c1` (stereo not given), the inhibition is -0.78% (inactive). With `COc1ccc(-c2noc(CNC(=O)C(C)Oc3ccccc3)n2)cc1` (stereo not given) the figure was -22.8% (inactive). As to `O=c1[nH][nH]c(C(F)(F)F)c1C=NCc1ccccc1Cl`, the inhibition was -4.3% (inactive).

Turning to `C/C(=N\NC(=O)c1ccc(NS(=O)(=O)c2cccs2)cc1)c1ccc2ccccc2c1`, the inhibition is -29.3% (inactive). Next, `COc1cccc2c(C)c(C(=O)O)[nH]c12`: 74.3% (active). Next, `CC(=O)c1cccc(NC(=S)N2CCN(S(C)(=O)=O)CC2)c1`: -9.61% (inactive).

For the compound `CN(CC(=O)Nc1ccc(Cl)c(C(F)(F)F)c1)C(=O)CCC(=O)c1ccccc1`, the inhibition was 29.4% (inactive). Turning to `CC(Sc1nncn1C)C(=O)Nc1cc(C(F)(F)F)ccc1N1CCOCC1` (stereo not given), the inhibition was -8.48% (inactive). Consider `C/C(CC(=O)NC(C)c1ccccc1)=N\NC(N)=S` (stereo not given), for which the inhibition is 0.63% (inactive). Take `O=C(Cc1ccccc1F)NC1CCSc2ccccc21` (stereo not given): the inhibition was 6.21% (inactive). With `CCn1c(CC(=O)Nc2ccccc2C)nnc1SCC(=O)NC1=NCCS1`, the inhibition is 11% (inactive).

Regarding `Cc1ccsc1C(=O)OCC(=O)Nc1cccc(F)c1`, the inhibition was -57.4% (inactive). With `CC(C)CCN1CCC(C)(NC(=O)c2ccccc2)C1=O` (stereo not given), the inhibition was -0.82% (inactive). Regarding `Cc1ccc(-c2nc3ccc(Cl)cn3c2Cc2ccccc2)cc1`, the inhibition is -69.6% (inactive).

For `CCOc1cc(/C=N/NC(=O)OC)ccc1OCCSc1ccc(Cl)cc1`, the inhibition is 14.9% (inactive). For the compound `COC(=O)[C@H](Cc1ccccc1)NC(=O)[C@@H]1C[C@H]1[C@@H](NC(=O)OCc1ccccc1)c1ccccc1`, the inhibition is 5.51% (inactive).

For the compound `CC1=CC=CN2C1=NC(=O)CC2(C)C(=O)N(CC(=O)NC1CCCC1)c1ccccc1C` (stereo not given), the inhibition was 6.68% (inactive). Turning to `Cc1cc(C)c2c(=O)[nH]c(SCC(=O)Nc3ccc(Br)cc3)nc2n1`, the inhibition is 10.6% (inactive). Next, `CCCCCCc1cc2cc(-c3nnc(-c4ccccc4)o3)c(=O)oc2cc1O`: 61.6% (active).

`O=C(O)CC(SCC(=O)Nc1ccc(Br)cc1)C(=O)O` (stereo not given): the inhibition is 67.2% (active). On to `CCOc1ccc(C2c3[nH]c4ccccc4c3CCN2Cc2cccn2-c2ncccn2)cc1` (stereo not given), for which the inhibition is 47.5% (inactive). With `COc1ccc(Nc2ncnc3ccc(Br)cc23)c(OC)c1` the figure was 84.4% (active); with `O=C(Cc1ccccc1)N1CCN(S(=O)(=O)c2ccc([N+](=O)[O-])cc2)CC1`, -0.47% (inactive); with `CCC(C)(C)NC(=O)CN(Cc1cccs1)C(=O)CNS(=O)(=O)c1ccc(F)cc1`, -7.55% (inactive). `CC(C)c1ccccc1OCC(O)CN(CC(O)COc1cccc2ccccc12)C(C)C` (stereo not given): the inhibition is 65.6% (active). For `CC1CC(C)CN(CCOc2cccc3ccccc23)C1` (stereo not given), the inhibition is 6.96% (inactive). Take `O=[N+]([O-])c1cc(S(=O)(=O)NCCc2ccccn2)ccc1Cl`: the inhibition was -5.27% (inactive).

`COc1ccccc1C(=O)NC(=S)Nc1ccccc1N1CCCCC1`: the inhibition was 50.5% (active). As for `COc1ccc(-c2c(C)cc3oc(=O)cc(-c4ccccc4)c3c2C)cc1F`, the inhibition is -22% (inactive). For the compound `COc1ccccc1NC(=S)N1CCN(C(c2ccccc2)c2ccccc2)CC1`, the inhibition was 16.1% (inactive). On to `Cc1ccc(OCCCC(=O)Nc2ccc3c(c2)OCCO3)cc1`, for which the inhibition is 17.8% (inactive). For `CCCCCCCNc1nc(Cl)nc(NCCO)n1`, the inhibition was 4.41% (inactive). As to `COC(=O)[C@@]1(Sc2ccc(C)cc2)CC(=O)N(c2cccc(SC)c2)[C@@H]1c1ccccc1`, the inhibition is -0.08% (inactive). Consider `Cn1c(-c2ccc(C(F)(F)F)cc2)cc2onc(-c3ccccc3)c2c1=O`, for which the inhibition was 69.6% (active). With `COc1cccc(-c2nnc(NC(=O)c3ccc(S(=O)(=O)N(CC(C)C)CC(C)C)cc3)o2)c1`, the inhibition was 12.8% (inactive). In the case of `COc1ccc(CN(C)C(=S)Nc2ccc(Cl)cc2Cl)cc1`, the inhibition is -7.98% (inactive). As to `OCC[C@H]1C[C@H](O)[C@@H](O)[C@]2(CCCCO2)O1`, the inhibition was -23.7% (inactive). Regarding `C[C@@H]1CC[C@]2(O[C@@H](CCO)C[C@H](O)[C@H]2O)O1`, the inhibition was 0.26% (inactive). Next, `O=C(OCc1ccccc1F)c1ccc2c(c1)OCCO2`: -79.6% (inactive). Next, `COc1ccc(CNc2nnnn2C)cc1`: -13.4% (inactive). On to `COc1ccc(/C=N/Nc2ncnc3sc4c(c23)CCCC4)cc1O`, for which the inhibition is 82.7% (active). For `COc1cccc(-c2cnc3c(NC(C)=O)cc(-c4cccc(NC(C)=O)c4)cn23)c1`, the inhibition was 12.8% (inactive). Next, `Cc1cc(OCc2ccc(C(=O)Nc3ccc(C(=O)O)cc3)o2)ccc1Cl`: -33.7% (inactive).

Turning to `Cc1cccc(NC(=O)CSc2nc3[nH]ncc3c(=O)[nH]2)c1`, the inhibition was 80.2% (active). With `COc1ccc(C(C)=O)cc1CN1C(=O)NC2(CCCCC2C)C1=O` (stereo not given) the figure was 19% (inactive); with `O=C(CCNC(=O)Cn1ccc2ccccc2c1=O)NCCC1=CCCCC1`, 7.75% (inactive); with `C/C(CC(=O)N1CCN(C=O)CC1)=N\NC(=O)c1ccc(Br)cc1`, -8.44% (inactive). Take `CC(=O)Nc1sc2c(c1C(c1cccc(F)c1)N1CCN(CCO)CC1)CCCC2` (stereo not given): the inhibition is -6.54% (inactive). Take `CCC(=O)Nc1ccccc1C(=O)N1CCN(Cc2ccccc2)CC1`: the inhibition is 12.5% (inactive). In the case of `O=C(Nc1ccc2ccccc2c1)Nc1ccc2snnc2c1`, the inhibition was 69.7% (active).

For `Cc1ccc(NC(=O)C2CCCN(S(=O)(=O)c3c(C)noc3C)C2)c(C)c1` (stereo not given), the inhibition was -7.46% (inactive).

For `CC(C)c1ccc2c(c1)c(SC(C)(C)C)c(CC(C)(C)C(=O)O)n2Cc1ccc(Cl)cc1`, the inhibition is 65.6% (active). Consider `O=C(Nc1ccc2c(c1)OCCO2)c1ccc(Cl)c(S(=O)(=O)N2CCCCC2)c1`, for which the inhibition was 54.4% (active). Turning to `O=C(/C=C/c1ccc(Cl)cc1)N1CCN(c2ccccc2[N+](=O)[O-])CC1`, the inhibition was 9.62% (inactive). Take `O=S(=O)(c1ccc(Br)cc1)N1CCC(c2nc3ccccc3[nH]2)CC1`: the inhibition was 2% (inactive).

As for `O=C(Nc1ncccc1O)c1ccc(S(=O)(=O)N2CCCCCC2)cc1`, the inhibition was -10.3% (inactive). As for `Cc1ccc(NC(=O)Cc2nnc(SCC(=O)Nc3nncs3)n2C)cc1`, the inhibition is -1.88% (inactive).

As to `Cc1cccc(-n2c(=O)c3c(C)c(C)sc3n(CC(N)=O)c2=O)c1`, the inhibition is 2.94% (inactive). Regarding `N#Cc1c(NC(=O)CCCN2C(=O)c3ccccc3C2=O)oc(-c2ccccc2)c1-c1ccccc1`, the inhibition was -11.3% (inactive). In the case of `COc1ccc(CNC(=O)CN(c2ccc(OC)c(Cl)c2)S(=O)(=O)c2ccc(C)cc2)cc1`, the inhibition was -0.8% (inactive). As for `Cc1ccc(C)c(C(=O)COC(=O)Cn2[nH]c(=O)c3ccccc3c2=O)c1`, the inhibition is -0.89% (inactive). For `O=C(/C=C/c1ccc(Cl)c([N+](=O)[O-])c1)c1ccc(O)cc1`, the inhibition was 55.6% (active). For `COCCCNC(=O)C1CCC(CNS(=O)(=O)c2ccc(OC)cc2)CC1` (stereo not given), the inhibition was -8.61% (inactive). With `CCC(Oc1ccccc1C)C(=O)Nc1ccc(S(=O)(=O)Nc2cc(C)on2)cc1` (stereo not given) the figure was -0.38% (inactive). Take `Cc1ccsc1C(=O)OCC(=O)c1cc(C)n(CC2CCCO2)c1C` (stereo not given): the inhibition was 78.8% (active).

In the case of `COc1cccc(/C=C(/CC(=O)Nc2ccc(N3CCOCC3)cc2)c2nc3ccccc3s2)c1`, the inhibition is 54.8% (active). As to `CC(CNc1ccc([N+](=O)[O-])c2cccnc12)Nc1c([N+](=O)[O-])cc(C(F)(F)F)cc1[N+](=O)[O-]` (stereo not given), the inhibition is 9.66% (inactive). For `COc1ccccc1C(=O)NC(=S)Nc1ccc(N2CCOCC2)cc1`, the inhibition was 30.2% (inactive). With `CC(Oc1ccc(Br)cc1)C(=O)NCC(c1ccco1)N1CCCCC1` (stereo not given), the inhibition was 7.2% (inactive). Next, `O=C(NNc1ccccc1Cl)C(O)(c1cccc(C(F)(F)F)c1)c1cccc(C(F)(F)F)c1`: 54.1% (active). Turning to `COc1cccc(N2C(=O)CC(N3CCc4ccccc4C3)C2=O)c1` (stereo not given), the inhibition was 2.65% (inactive). In the case of `O=C(Cn1c(-c2cscn2)nc2ccccc21)Nc1ccc(Cl)cc1`, the inhibition is 6.66% (inactive). On to `CCn1c(C(C)NC(=O)c2ccc(C)cc2)n[nH]c1=S` (stereo not given), for which the inhibition is 21.8% (inactive). `CN1C(=O)c2ccc(NC(=O)C3CCCCC3)cc2C1=O`: the inhibition is -41% (inactive). For the compound `N#Cc1c(NC(=O)CCCl)sc2c1CCCCC2`, the inhibition is -37% (inactive). With `O=C(O)C1C2C=CC(C2)C1C(=O)N1CCN(CCO)CC1` (stereo not given) the figure was -8.15% (inactive); with `Cc1cccc(CNS(=O)(=O)c2ccc(-c3cnc(C4CC4)o3)cc2)c1`, 15.4% (inactive); with `Cc1ccc(F)cc1NC(=O)N1CCCN(c2ccc(C(F)(F)F)cn2)CC1`, 8.63% (inactive). Consider `Cc1ccc(CCN2CC(C(=O)O)CC2=O)cc1` (stereo not given), for which the inhibition was -21.4% (inactive). With `CCOc1ccc(-c2cc(C(=O)N/N=C/c3ccc(O)cc3)c3ccccc3n2)cc1` the figure was 42.4% (inactive); with `CC1CCN(c2ccc3c(c2)S(=O)(=O)c2cc(C(=O)O)ccc2C3=O)CC1`, -46.1% (inactive); with `COC(=O)Cn1c(=NC(=O)c2cc(OC)c(OC)c(OC)c2)sc2cc(OC)ccc21`, 3.88% (inactive).
